Rows were chosen to be rich in hits. Some 1.8% of all compounds tested hit in one or more screens of this group.
PME-1 primary: blocks human protein phosphatase methylesterase 1 | inhibition, % at 5.9 µM | recombinant PME-1, FP-Rh probe fluorescence polarization | Q9Y570 | hit rate 0.53% among 320,000 | AID 2130;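 active = inhibition above the campaign mean of all compounds plus 3 SD, cut at about 26% in these data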;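 also: competitive labeling of PME-1 active site by serine hydrolase directed probe; inhibitors block probe labeling so polarization falls and inhibition rises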
GSTO1 counter: GSTO1 inhibition, counter-screen for RBBP9 inhibitors; recombinant GSTO1, activity-based probe fluorescence polarization; hit rate 1.1% among 300,000; AID 1974; inhibition, % at 5.96 µM; P78417;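 active = inhibition above the campaign mean inhibition plus 3 SD, cut at about 35% in these data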
PAD4 inh: PAD4 (human) enzyme inhibition. inhibition, % at 6.36 µM. AID 485272. recombinant PAD4, RCA probe fluorescence polarization. Q9UM07. hit rate 0.41% among 330,000;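 active = percent inhibition above a cutoff equal to the mean of all tested compounds plus 3 SD, cut at about 15% in these data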
Target sequence (Q9UM07 whole entry, looked up): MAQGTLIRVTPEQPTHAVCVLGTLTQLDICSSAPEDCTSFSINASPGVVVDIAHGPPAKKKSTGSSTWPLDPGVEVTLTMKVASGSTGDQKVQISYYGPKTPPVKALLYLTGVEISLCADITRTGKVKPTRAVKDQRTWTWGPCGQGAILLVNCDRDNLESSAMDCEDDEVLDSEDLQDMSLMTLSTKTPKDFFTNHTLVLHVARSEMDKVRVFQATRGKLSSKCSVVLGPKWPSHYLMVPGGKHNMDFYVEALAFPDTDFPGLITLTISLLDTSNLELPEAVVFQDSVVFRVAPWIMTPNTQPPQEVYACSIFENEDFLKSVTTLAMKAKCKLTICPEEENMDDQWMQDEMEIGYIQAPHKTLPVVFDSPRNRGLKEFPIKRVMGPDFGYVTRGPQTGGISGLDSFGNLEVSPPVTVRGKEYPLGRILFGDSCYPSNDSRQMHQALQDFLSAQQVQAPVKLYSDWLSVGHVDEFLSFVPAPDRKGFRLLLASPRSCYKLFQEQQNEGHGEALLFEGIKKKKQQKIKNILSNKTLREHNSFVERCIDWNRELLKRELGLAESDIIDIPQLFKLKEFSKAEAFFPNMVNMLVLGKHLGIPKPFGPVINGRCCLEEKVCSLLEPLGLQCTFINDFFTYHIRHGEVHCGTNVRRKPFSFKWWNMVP
LYPLA1 inh: blocks human lysophospholipase 1, a PME1 counter-screen | hit rate 0.16% among 320,000 | recombinant LYPLA1, FP-Rh probe fluorescence polarization | inhibition, % at 5.9 µM | O75608;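 active = inhibition above the mean of all tested compounds plus 3 SD, set per campaign, cut at about 14% in these data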;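 also: inhibitors block serine hydrolase probe labeling of LYPLA1 so polarization falls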
Fam108B inh: blocks mouse Fam108B hydrolase in RBBP9 counter-screen. inhibition, % at 9.51 µM. recombinant Fam108B, FP-Rh probe fluorescence polarization. AID 1947. hit rate 0.33% among 300,000;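 active = inhibition above the screen mean inhibition plus 3 SD, computed separately per campaign, cut at about 18% in these data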;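 also: inhibitors lower polarization as less probe binds the enzyme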
LYPLA2 inh: LYPLA2 (human) inhibition in PME1 counter-screen; hit rate 0.38% among 320,000; O95372; recombinant LYPLA2, FP-Rh probe fluorescence polarization; AID 2177; inhibition, % at 5.9 µM;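 active = inhibition above the screen-wide mean plus 3 SD, limit set per campaign, cut at about 26% in these data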
Fam108b confirm: confirmation of mouse Fam108b serine hydrolase inhibitors | shares compounds with Fam108B inh | recombinant Fam108b, FP-Rh probe fluorescence polarization | inhibition, % at 9.51 µM | hit rate 44% among 930;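 active = inhibition above a limit from the primary screen, the mean over all compounds plus 3 SD, cut at about 19% in these data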;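 also: inhibitors free the probe so polarization falls as inhibition rises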
Fam108b inh: inhibits mouse Fam108b in gel-based ABPP. shares compounds with Fam108B inh. recombinant Fam108b, fluorophosphonate probe. inhibition, % at 20 µM. hit rate 44% among 260. AID 588649; in the data active = inhibition above about 40%
GSTO1 inh conf: confirmation of human GSTO1 inhibitors | recombinant GSTO1, probe fluorescence polarization | hit rate 54% among 2,400 | AID 2176 | inhibition, % at 5.96 µM | shares compounds with GSTO1 counter;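 active = inhibition above the primary screen's cutoff, its mean inhibition plus 3 SD, cut at about 35% in these data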;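 also: loss of polarization as inhibitors block binding of rhodamine sulfonate ester activity probe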
Each line names hits and unclear results; the compound was inactive in the other large screens (follow-up assays come after a bar, where shown).

CC(C)(O)c1ccccc1CC[C@@H](SCC1(CC(=O)O)CC1)c1cccc(/C=C/c2ccc3ccc(Cl)cc3n2)c1	none
O=C(CCN1CCN(c2ccccc2)CC1)c1ccc(Cl)cc1	none
O=C(CCl)Nc1nc(-c2ccco2)c(-c2ccco2)s1	GSTO1 counter 87.7, Fam108B inh 18.8 | Fam108b confirm inactive | GSTO1 inh conf 88.5
Nc1ccc(S(=O)(=O)c2cccc(N)c2)cc1	none
Cc1cc(Cl)ccc1NC(=O)CCC(=O)N/N=C/c1cc([N+](=O)[O-])ccc1O	none
Cc1cc(C)c(OCC(=O)OC(C)C(=O)NC2CC2)c(C)c1 (configuration not stated)	none
O=S(=O)(O)c1cc(O)c2c(O)c(N=Nc3cc(Cl)ccc3O)c(S(=O)(=O)O)cc2c1	GSTO1 counter 62.1, Fam108B inh 23.6 | Fam108b confirm inactive | GSTO1 inh conf 72.6
O=C(O)CCCN1C(=O)/C(=C/C=C/c2ccco2)SC1=S	GSTO1 counter 41.9, Fam108B inh 50.0 | Fam108b confirm inactive | GSTO1 inh conf 37.0
CCN=c1scc(C)n1/N=C/c1cc(Br)c(O)c(Br)c1	GSTO1 counter 46.2, Fam108B inh 20.5 | Fam108b confirm inactive | GSTO1 inh conf inactive
COc1ccc(C(c2c(C)n(C)n(-c3ccccc3)c2=O)c2c(C)n(C)n(-c3ccccc3)c2=O)cc1OC	none
COc1ccc2oc(=O)c(/C(C)=N/Nc3ccccc3)cc2c1	none
CCS(=O)(=O)CCSc1nc2ccccc2o1	none
O=C1NN(c2ccccc2)C(=O)/C1=C/c1ccc(Sc2cccc3ccccc23)o1	GSTO1 counter 48.8, Fam108B inh 29.2 | Fam108b confirm inactive | GSTO1 inh conf 65.5
CCOc1ccc(NS(=O)(=O)c2ccc3[nH]cc(C(=O)NCC4CCCO4)c(=O)c3c2)cc1 (configuration not stated)	none
O=C(CNC(=O)c1ccc(Br)o1)NCc1ccc(Cl)cc1	none
CCOC(=O)C1=C(SCC)c2cc3c(n2C1=O)CCCC3	GSTO1 counter 37.7, Fam108B inh 22.5 | Fam108b confirm inactive | GSTO1 inh conf inactive
CCCCNC(=O)Oc1c(Br)cc2sc(=O)oc2c1Br	GSTO1 counter 66.3, Fam108B inh 25.7 | Fam108b confirm inactive | GSTO1 inh conf inactive
COc1ccccc1NC(=O)Nc1ccnn1C1CCN(C(=O)c2cccnc2)CC1	none
O=C(O)C1Nc2ccc(OC(F)(F)F)cc2C2C=CCC12 (configuration not stated)	GSTO1 counter 48.2, Fam108B inh 22.5 | Fam108b confirm inactive | GSTO1 inh conf inactive
Cc1ccc(NC(=O)CSCC(=O)Nc2cccc3ncccc23)cc1	none
COc1ccc(N=Nc2nc3cc(Br)c(Br)cc3n2C)c(OC)c1	PME-1 primary 61.3, GSTO1 counter 40.2, Fam108B inh 31.3 | Fam108b confirm inactive | GSTO1 inh conf inactive
O=c1c(O)cccc2cc(O)c(O)c(O)c12	GSTO1 counter 51.0, Fam108B inh 48.8 | Fam108b confirm 31.1 | Fam108b inh inactive | GSTO1 inh conf 71.6
O=C(N/N=C/c1cccnc1)c1ccc(CN2c3cccc4cccc(c34)S2(=O)=O)cc1	none
COc1cc(C2Nc3cccc4cccc(c34)N2)cc(OC)c1OC(C)=O	GSTO1 counter 48.8, Fam108B inh 33.7 | Fam108b confirm inactive | GSTO1 inh conf inactive
COc1cccc(CNS(=O)(=O)c2ccc3c(c2)N(C)CCO3)c1	none
COc1cccc2c1NC(C(=O)O)C1CC=CC21 (configuration not stated)	GSTO1 counter 61.3, Fam108B inh 53.4 | Fam108b confirm inactive | GSTO1 inh conf 45.7
Cc1ccc(-n2c(O)c(/C=N/Nc3ccc(S(=O)(=O)N4CCOCC4)cc3[N+](=O)[O-])c3ccccc3c2=O)c(C)c1	PME-1 primary 34.4, GSTO1 counter 38.1, Fam108B inh 32.2 | Fam108b confirm 45.5 | Fam108b inh 45.0 | GSTO1 inh conf 61.9
Oc1ccc(N=Cc2ccc(OCc3ccccc3)cc2)cc1	PME-1 primary 26.7, GSTO1 counter 85.8, Fam108B inh 20.1 | Fam108b confirm inactive | GSTO1 inh conf inactive

Screening results from PubChem BioAssay.
